The values below come from PubChem BioAssay (NCATS).

Molecules are shown by their SMILES. Unmarked numbers belong to inactive results. Results filed as inconclusive are left out. Activity calls are given as the source filed them. Calls follow the shape of the dose curve; as a rule, active = well fitted curve in the direction sought with a large enough effect; inconclusive = small, poorly fitted or top-dose-only effect, or another doubt; inactive = no such curve, though single readings can be large; an effect the other way counts as inactive or inconclusive.

System in the first assay: not listed separately
The assay can be described thus: Primary fluorescence-based thiol-reactive (MSTI) qHTS assay for identification of artifact compounds. (AID 1845221). Also: nearly all actives have a fitted effect of over 65% in size. Also: potency is read from the fitted curve at half-maximal effect.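 As to activity change, negative = thiol reactive: thiol-reactive compounds lower the probe fluorescence signal.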 Particulars: MSTI thiol-reactivity probe, 1 h; series mostly up to 53.8 µM; activity change, negative = thiol reactive: at the top concentration. In a few lines:
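One-hour, room-temperature, dark incubation of compound with 4 uM MSTI in PBS (pH 7.4, 2% DMSO) precedes a fluorescence read at 525 nm excitation, 598 nm emission; Hill-equation fitting yields concentration-response values.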
(In qHTS, concentration-response curves come from the screen itself.)
Take `C=CC(C)(C)c1[nH]c2ccccc2c1C[C@@H]1NC(=O)[C@H](C)NC1=O`: the Potency is 5.85 µM (active).

Regarding `COc1ccc(NC(=O)C2C[C@H](C)CC[C@H]2C(C)C)cc1` (stereo partly drawn), the “activity change, negative = thiol reactive” value (“activity change” for short) was 3.05%.

With `COCCCNC(=O)c1ccc(Cn2c(=O)c3ccccc3n(Cc3ccc(C(C)C)cc3)c2=O)cc1`, the “activity change” value was 7%.

On to `Cc1nc2ccc(-n3ncc(C(=O)c4cc5ccccc5[nH]4)c3N)cc2[nH]1`, for which the “activity change” value is 211%.

Consider `N#Cc1ccc(COc2ccc(-c3cccc4nc(NC(=O)C5CC5)nn34)cc2)cn1`, for which the “activity change” value was 41.1%.

For `C=C1CC(=O)C2OC2(C)CC2OC(=O)C(=C)C2C(O)C1OC(=O)/C(C)=C\C` (stereo not drawn), the “activity change” value was -17.4%.

Turning to `Cc1cc(C)nc(SCC(=O)Nc2ncc(Cc3cccc4ccccc34)s2)n1`, the “activity change” value is -9.52%.

On to `COc1ccc(CN2CCN(CCCSc3cc(C(C)(C)C)c(O)c(C(C)(C)C)c3)CC2)c(OC)c1OC`, for which the activity change, negative = thiol reactive is 2.62% [at 11.5 µM].

Turning to `CCOC(=O)C1(CCOc2ccccc2)CCN(Cc2ccc(O)c(Cl)c2)CC1`, the “activity change” value was 27.7%.

Consider `COc1cc(C(C)=O)c(OC)c2c1OC(C)(C)C=C2`, for which the “activity change” value is 7.29%.

In the case of `Cn1ncc(Cl)c1-c1cc(C(=O)N[C@H](CN)Cc2ccc(F)c(F)c2)sc1Cl`, the “activity change” value was 217%.

As for `C=C(CCC1C(C)(O)CCC2C(C)(C)C(O)CCC12C)C(O)CO` (stereo not drawn), the Potency was 13.1 µM (active).

For `C=C1CC[C@H]2C(=C)CC[C@H]3C(=C)C(=O)O[C@@H]3[C@@H]12`, the “activity change” value is 26.1%.

With `C=C1C(=O)OC2/C=C(\COC(C)=O)CC/C=C(\C=O)CC(OC(=O)C(C)CC)C12` (stereo not drawn), the “activity change” value is 24.1% [at 25.6 µM].

With `C=C[C@]1(C)C[C@H](O)[C@H]2C(=C)C(=O)O[C@@H]2[C@H]1C(=C)CO`, the “activity change” value was 31.7%.

Consider `Cc1ccc(NC(=O)N2CCN(c3nc(N)nc4sc(-c5cccnc5)nc34)CC2)cc1`, for which the “activity change” value is 193%.

As to `C/C=C(/C=C(C)/C=C/C=C/C=C(\C)C(=O)C12OC1C(O)(CCO)NC2=O)C(=O)OC` (stereo not drawn), the “activity change” value was 14.3% [at 25.6 µM].

For the compound `Nc1cccc(CNC(=O)c2ccc(Oc3ccc(OCc4cccc(F)c4)cc3)nc2)c1`, the “activity change” value was -19.8%.

For `Cc1nc2c(C(F)(F)F)cccc2nc1-c1ccc(-c2cccc(S(C)(=O)=O)c2)cc1`, the “activity change” value is -2.79%.

`NC(N)=N/N=C/c1ccccc1Cl`: the “activity change” value is 0.54%.

As to `C=C(C)Cn1c(SCC(=O)c2cccs2)nc2sc3c(c2c1=O)CCCC3`, the “activity change” value was -0.591%.

Regarding `CC(=O)O[C@@H]1CC[C@@]2(C)C(CC[C@]3(C)C2[C@H](O)C=C2[C@H]4[C@@H](C)[C@H](C)CC[C@]4(C)CC[C@]23C)[C@@]1(C)C(=O)O` (stereo partly drawn), the “activity change” value was 13.8% [at 25.6 µM].

On to `CCS(=O)c1nc(-c2cccc(OCc3ccccc3)c2)cc(C(F)(F)F)n1` (stereo not drawn), for which the “activity change” value was -11.2%.

On to `O=C(O)C1=CO[C@@H](O[C@@H]2O[C@H](CO)[C@@H](O)[C@H](O)[C@H]2O)[C@@H]2C(CO)=CC[C@H]12`, for which the “activity change” value was -20%.

Consider `C=CC(=O)N1CCCN(c2cc(NCCC(=O)O)nc(-c3ccccn3)n2)CC1`, for which the “activity change” value was 6.24%.

As to `Cc1ccc(C2(C(=O)N3CCC(n4nc(-c5ccccc5)oc4=O)CC3)CC2)cc1`, the “activity change” value is 49.7%.

As to `C=C1CC2OC(=O)C(=C)C2C(OC(=O)/C(C)=C\C)CC2(C)OC1=CC2=O` (stereo not drawn), the “activity change” value was 11.3%.

Consider `C=C1C(=O)OC2CC(C)C(CCC(C)=O)=CCC12` (stereo not drawn), for which the “activity change” value is 5.71%.

For the compound `Fc1ccc(-c2cncc(CN3CCN(c4cccc5c4OCCO5)CC3)c2)cc1`, the “activity change” value was -3.6%.

As for `CC(=O)c1ccc2c(c1)[C@H](NC(=O)c1ccc(F)c(Cl)c1)[C@H](O)C(C)(C)O2`, the “activity change” value was 102%.

As to `CC(=O)OC[C@]12[C@H](OC(C)=O)[C@H](OC(=O)c3ccccc3)[C@@H]3[C@@H](OC(C)=O)[C@]1(OC3(C)C)[C@H](C)C[C@H](OC(C)=O)[C@@H]2OC(=O)c1ccccc1`, the “activity change” value is 117% [at 25.6 µM].

Turning to `COc1ccc2c(NC(=O)Nc3cccc(C(F)(F)F)n3)ccnc2c1`, the “activity change” value is 4.73%.

`CC(C)c1cc(-c2ccc(F)c3ccccc23)nc(N)n1`: the “activity change” value is 35.8%.

Turning to `COc1c(C(O)CC(C)C)ccc2c1C(=O)OCc1cc(C)cc(O)c1O2` (stereo not drawn), the “activity change” value was -3.89%.

`CC(=O)NC[C@H]1CN(c2ccc(N3CCSCC3)c(F)c2)C(=O)O1`: the “activity change” value was -7.73%.

In the case of `C=C(C)C(=O)O[C@H]1C[C@@](C)(O)C2(O)CCC(C)(/C=C3/OC(=O)C(COC)=C31)O2` (stereo partly drawn), the “activity change” value was -12.9%.

Regarding `Cc1ccc(C(C)C)c(O[C@@H]2O[C@H](CO)[C@@H](O)[C@H](O)[C@H]2O)c1`, the Potency was 10.4 µM (active).

For `C[C@H](CN(C)C)Oc1nc(Nc2cc3cccc(Cl)c3cn2)cnc1C#N`, the “activity change” value was 53.1%.

Turning to `CCCCCCCCC(=O)N[C@H](CN1CCCC1)[C@H](O)c1ccc2c(c1)OCCO2`, the “activity change” value is 6.75%.

The test system of the next assay is Nanoluciferase (engineered Oplophorus gracilirostris luciferase). The assay can be described thus: Primary Nanoluciferase (NLuc) qHTS assay for identification of artifact compounds. (AID 1845222).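 Also: 0% = DMSO and -100% = no enzyme.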 To be noted: NLuc-conditioned medium, Nano-Glo luminescence, 5 min; series mostly up to 54.1 µM; activity, negative = inhibition: at the top concentration. A digest of the protocol: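 Luminescence from secreted NLuc (filtered, 1:55-diluted S16 cell medium) read 5 min after Nano-Glo substrate; compounds preincubated 15 min, RT. Hill fits of inhibition normalized to DMSO and no-enzyme.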
In the case of `C=CC(C)(C)c1[nH]c2ccccc2c1C[C@@H]1NC(=O)[C@H](C)NC1=O`, the “activity, negative = inhibition” value was -1.11%.

Turning to `COc1ccc(NC(=O)C2C[C@H](C)CC[C@H]2C(C)C)cc1` (stereo partly drawn), the “activity, negative = inhibition” value is -10.6%.

With `COCCCNC(=O)c1ccc(Cn2c(=O)c3ccccc3n(Cc3ccc(C(C)C)cc3)c2=O)cc1`, the “activity, negative = inhibition” value is 2.97%.

`Cc1nc2ccc(-n3ncc(C(=O)c4cc5ccccc5[nH]4)c3N)cc2[nH]1`: the “activity, negative = inhibition” value was -5.57%.

Consider `N#Cc1ccc(COc2ccc(-c3cccc4nc(NC(=O)C5CC5)nn34)cc2)cn1`, for which the “activity, negative = inhibition” value is -2.04%.

With `C=C1CC(=O)C2OC2(C)CC2OC(=O)C(=C)C2C(O)C1OC(=O)/C(C)=C\C` (stereo not drawn), the “activity, negative = inhibition” value is -4.46%.

`Cc1cc(C)nc(SCC(=O)Nc2ncc(Cc3cccc4ccccc34)s2)n1`: the “activity, negative = inhibition” value was 4.9%.

Consider `COc1ccc(CN2CCN(CCCSc3cc(C(C)(C)C)c(O)c(C(C)(C)C)c3)CC2)c(OC)c1OC`, for which the activity, negative = inhibition is 3.22% [at 11.6 µM].

For `CCOC(=O)C1(CCOc2ccccc2)CCN(Cc2ccc(O)c(Cl)c2)CC1`, the “activity, negative = inhibition” value is 1.1%.

Regarding `COc1cc(C(C)=O)c(OC)c2c1OC(C)(C)C=C2`, the “activity, negative = inhibition” value was 2.32%.

Regarding `Cn1ncc(Cl)c1-c1cc(C(=O)N[C@H](CN)Cc2ccc(F)c(F)c2)sc1Cl`, the “activity, negative = inhibition” value was 2.03%.

As to `C=C(CCC1C(C)(O)CCC2C(C)(C)C(O)CCC12C)C(O)CO` (stereo not drawn), the “activity, negative = inhibition” value is -8.54%.

Regarding `C=C1CC[C@H]2C(=C)CC[C@H]3C(=C)C(=O)O[C@@H]3[C@@H]12`, the “activity, negative = inhibition” value was 2.18%.

Turning to `C=C1C(=O)OC2/C=C(\COC(C)=O)CC/C=C(\C=O)CC(OC(=O)C(C)CC)C12` (stereo not drawn), the “activity, negative = inhibition” value was 1.04% [at 25.7 µM].

As for `C=C[C@]1(C)C[C@H](O)[C@H]2C(=C)C(=O)O[C@@H]2[C@H]1C(=C)CO`, the “activity, negative = inhibition” value was 2.17%.

For the compound `Cc1ccc(NC(=O)N2CCN(c3nc(N)nc4sc(-c5cccnc5)nc34)CC2)cc1`, the “activity, negative = inhibition” value is -5.88%.

For the compound `C/C=C(/C=C(C)/C=C/C=C/C=C(\C)C(=O)C12OC1C(O)(CCO)NC2=O)C(=O)OC` (stereo not drawn), the “activity, negative = inhibition” value was -2.74% [at 25.7 µM].

`Nc1cccc(CNC(=O)c2ccc(Oc3ccc(OCc4cccc(F)c4)cc3)nc2)c1`: the “activity, negative = inhibition” value was -5.64%.

For the compound `Cc1nc2c(C(F)(F)F)cccc2nc1-c1ccc(-c2cccc(S(C)(=O)=O)c2)cc1`, the “activity, negative = inhibition” value was 0.0979%.

On to `NC(N)=N/N=C/c1ccccc1Cl`, for which the “activity, negative = inhibition” value was -1.01%.

Turning to `C=C(C)Cn1c(SCC(=O)c2cccs2)nc2sc3c(c2c1=O)CCCC3`, the “activity, negative = inhibition” value was -15.2%.

On to `CC(=O)O[C@@H]1CC[C@@]2(C)C(CC[C@]3(C)C2[C@H](O)C=C2[C@H]4[C@@H](C)[C@H](C)CC[C@]4(C)CC[C@]23C)[C@@]1(C)C(=O)O` (stereo partly drawn), for which the “activity, negative = inhibition” value was 2.73% [at 25.7 µM].

For `CCS(=O)c1nc(-c2cccc(OCc3ccccc3)c2)cc(C(F)(F)F)n1` (stereo not drawn), the “activity, negative = inhibition” value was -11.8%.

On to `O=C(O)C1=CO[C@@H](O[C@@H]2O[C@H](CO)[C@@H](O)[C@H](O)[C@H]2O)[C@@H]2C(CO)=CC[C@H]12`, for which the “activity, negative = inhibition” value is 0%.

On to `C=CC(=O)N1CCCN(c2cc(NCCC(=O)O)nc(-c3ccccn3)n2)CC1`, for which the “activity, negative = inhibition” value is -4.55%.

With `Cc1ccc(C2(C(=O)N3CCC(n4nc(-c5ccccc5)oc4=O)CC3)CC2)cc1`, the “activity, negative = inhibition” value was -12.1%.

For `C=C1CC2OC(=O)C(=C)C2C(OC(=O)/C(C)=C\C)CC2(C)OC1=CC2=O` (stereo not drawn), the “activity, negative = inhibition” value is 3.22%.

For the compound `C=C1C(=O)OC2CC(C)C(CCC(C)=O)=CCC12` (stereo not drawn), the “activity, negative = inhibition” value was 4.31%.

In the case of `Fc1ccc(-c2cncc(CN3CCN(c4cccc5c4OCCO5)CC3)c2)cc1`, the “activity, negative = inhibition” value was -1.87%.

Regarding `CC(=O)c1ccc2c(c1)[C@H](NC(=O)c1ccc(F)c(Cl)c1)[C@H](O)C(C)(C)O2`, the “activity, negative = inhibition” value was -19.9%.

Regarding `CC(=O)OC[C@]12[C@H](OC(C)=O)[C@H](OC(=O)c3ccccc3)[C@@H]3[C@@H](OC(C)=O)[C@]1(OC3(C)C)[C@H](C)C[C@H](OC(C)=O)[C@@H]2OC(=O)c1ccccc1`, the “activity, negative = inhibition” value was -2.28% [at 25.7 µM].

Regarding `COc1ccc2c(NC(=O)Nc3cccc(C(F)(F)F)n3)ccnc2c1`, the “activity, negative = inhibition” value is 1.97%.

In the case of `CC(C)c1cc(-c2ccc(F)c3ccccc23)nc(N)n1`, the “activity, negative = inhibition” value is 0.292%.

`COc1c(C(O)CC(C)C)ccc2c1C(=O)OCc1cc(C)cc(O)c1O2` (stereo not drawn): the “activity, negative = inhibition” value is 1.65%.

In the case of `CC(=O)NC[C@H]1CN(c2ccc(N3CCSCC3)c(F)c2)C(=O)O1`, the “activity, negative = inhibition” value is 3.16%.

Take `C=C(C)C(=O)O[C@H]1C[C@@](C)(O)C2(O)CCC(C)(/C=C3/OC(=O)C(COC)=C31)O2` (stereo partly drawn): the “activity, negative = inhibition” value was -7.38%.

As to `Cc1ccc(C(C)C)c(O[C@@H]2O[C@H](CO)[C@@H](O)[C@H](O)[C@H]2O)c1`, the “activity, negative = inhibition” value was -0.114%.

As to `C[C@H](CN(C)C)Oc1nc(Nc2cc3cccc(Cl)c3cn2)cnc1C#N`, the “activity, negative = inhibition” value was -3.24%.

Turning to `CCCCCCCCC(=O)N[C@H](CN1CCCC1)[C@H](O)c1ccc2c(c1)OCCO2`, the “activity, negative = inhibition” value is -2.03%.
